Source: PubChem BioAssay (Tox21)
Records with an inconclusive call do not appear. Active and inactive are the calls of the source. Unless noted, calls come from the whole dose curve; as a rule, active = well fitted curve in the direction sought with a large enough effect in the repeat runs; inconclusive = weak or mixed curves; inactive = no such curve, though single readings can be large; an effect the other way counts as inactive or inconclusive.

Assays:
[1] = qHTS assay to identify small molecule antagonists of the glucocorticoid receptor (GR) signaling pathway - cell viability counter screen (AID 720693); note: nearly all actives have a fitted effect of over 55% in size
[2] = qHTS assay for identifying genotoxic compounds that show differential cytotoxicity against isogenic chicken DT40 cell lines with known DNA damage response pathways - wild type cell line (AID 743012); note: nearly all actives have a fitted effect of over 60% in size; note: potency is the fitted concentration of half-maximal effect
Outline: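 Wild type DT40, 300 cells/well, ~0.5 h settle at 37 C/5% CO2; compounds in DMSO added by pintool; 40 h at 37 C/5% CO2; CellTiter-Glo, 30 min RT; luminescence.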

[3] = qHTS assay for identifying genotoxic compounds that show differential cytotoxicity against isogenic chicken DT40 cell lines with known DNA damage response pathways - Rad54/Ku70 mutant cell line (AID 743015); note: nearly all actives have a fitted effect of over 60% in size; note: potency is the fitted concentration of half-maximal effect
[4] = target: Androgen receptor (Homo sapiens) (UniProt P10275); assay: qHTS assay to identify small molecule antagonists of the androgen receptor (AR) signaling pathway (AID 743035; active = well fitted inhibition curve with a large enough effect in the signal ratio in the repeat runs, not every such curve was filed as active; the % refers to the signal ratio)
Chain of Androgen receptor (Homo sapiens) (P10275 whole entry, looked up): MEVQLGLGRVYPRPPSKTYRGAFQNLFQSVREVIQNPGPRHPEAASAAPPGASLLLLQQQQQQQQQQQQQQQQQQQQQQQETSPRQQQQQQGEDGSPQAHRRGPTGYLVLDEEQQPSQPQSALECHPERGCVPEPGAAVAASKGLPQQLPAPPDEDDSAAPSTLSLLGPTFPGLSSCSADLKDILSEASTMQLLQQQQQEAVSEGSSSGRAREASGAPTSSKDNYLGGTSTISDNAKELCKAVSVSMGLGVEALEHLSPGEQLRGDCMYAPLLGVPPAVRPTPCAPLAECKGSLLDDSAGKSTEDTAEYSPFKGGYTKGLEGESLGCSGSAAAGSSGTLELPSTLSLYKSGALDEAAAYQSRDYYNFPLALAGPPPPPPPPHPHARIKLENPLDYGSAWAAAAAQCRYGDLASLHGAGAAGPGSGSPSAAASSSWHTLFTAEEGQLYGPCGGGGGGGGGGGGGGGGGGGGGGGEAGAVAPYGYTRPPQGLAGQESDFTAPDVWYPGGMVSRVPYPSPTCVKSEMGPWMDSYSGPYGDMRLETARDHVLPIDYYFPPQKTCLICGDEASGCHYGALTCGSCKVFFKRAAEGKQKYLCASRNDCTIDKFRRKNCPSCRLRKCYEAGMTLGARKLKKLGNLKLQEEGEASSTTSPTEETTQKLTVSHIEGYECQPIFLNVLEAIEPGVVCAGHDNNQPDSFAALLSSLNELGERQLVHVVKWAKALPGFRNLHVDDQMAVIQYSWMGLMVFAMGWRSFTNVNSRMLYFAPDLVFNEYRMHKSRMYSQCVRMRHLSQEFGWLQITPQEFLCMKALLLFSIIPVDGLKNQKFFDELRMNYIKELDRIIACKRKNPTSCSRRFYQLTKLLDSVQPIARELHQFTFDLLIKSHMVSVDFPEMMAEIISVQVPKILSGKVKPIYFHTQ
Outline: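 Fluorescence from a beta-lactamase FRET substrate (LiveBLAzer B/G, 2 h, room temperature) measured inhibition of R1881-stimulated signaling in GeneBLAzer AR-UAS-bla HEK293 cells exposed to compound for 16 h at 37C.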

[5] = target: Androgen receptor (Homo sapiens) (UniProt P10275); assay: qHTS assay to identify small molecule agonists of the androgen receptor (AR) signaling pathway (AID 743036; active = well fitted activation curve with a large enough effect in the signal ratio in the repeat runs, with a control signal flat, not every such curve was filed as active; the % refers to the signal ratio)
Outline: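 In this Tox21 qHTS, 2,000 HEK293 AR-bla cells per well were incubated with compounds for 16 h at 37C and 5% CO2. Fluorescence intensity was recorded 2 h after adding LiveBLAzer B/G FRET substrate at room temperature.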

[6] = target: Androgen receptor (Homo sapiens) (UniProt P10275); assay: qHTS assay to identify small molecule agonists of the androgen receptor (AR) signaling pathway using the MDA cell line (AID 743040; note: nearly all actives have a fitted effect of over 20% in size)
Outline: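 After a 5 h incubation at 37C and 0% CO2, MDA-kb2 reporter cells were dosed with compounds in DMSO and kept 16 h under the same conditions. Luciferase activity was then read as luminescence with ONE-Glo.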

[7] = qHTS assay to identify small molecule antagonists of the androgen receptor (AR) signaling pathway using the MDA cell line - cell viability counter screen (AID 743041; note: nearly all actives have a fitted effect of over 45% in size)
Outline: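 R1881-driven MDA-kb2 AR-luc cells, 3,000/well, were dosed with library compounds for 16 h; cell health came from CellTiter-Fluor fluorescence in the reporter wells.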

[8] = target: Androgen receptor (Homo sapiens) (UniProt P10275); assay: qHTS assay to identify small molecule antagonists of the androgen receptor (AR) signaling pathway using the MDA cell line (AID 743042; note: nearly all actives have a fitted effect of over 55% in size)
Outline: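 Antagonist mode: compounds plus R1881 agonist added to MDA-kb2 AR-luc cells, incubated 16 h at 37C. Luciferase reporter luminescence quantified, with multiplexed CellTiter-Fluor readout for cell viability.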

[9] = qHTS assay to identify small molecule antagonists of the thyroid receptor (TR) signaling pathway (AID 743065); note: nearly all actives have a fitted effect of over 55% in size; note: potency is the fitted concentration of half-maximal effect
Outline: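 Antagonism measured as loss of luciferase signal in GH3 cells stably carrying a TRE-luciferase reporter, co-treated with compound and T3 (1 nM final) for 23.5 h at 37 C. Viability was read in the same well by CellTiter-Fluor.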

[10] = tested on: thyroid hormone receptor (rat, GH3 cells); assay: qHTS assay to identify small molecule agonists of the thyroid receptor (TR) signaling pathway (AID 743066; calls by dose curve)
[11] = qHTS assay to identify small molecule antagonists of the estrogen receptor alpha (ER-alpha) signaling pathway - cell viability counter screen (AID 743074; calls by dose curve;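 note: HEK293 cells carrying ER-alpha-UAS-bla reporter stimulated with 17beta-estradiol; nearly all actives have a fitted effect of over 45% in size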)
[12] = target: Aromatase (Homo sapiens) (UniProt P11511); assay: qHTS assay to identify aromatase inhibitors (AID 743083); note: nearly all actives have a fitted effect of over 55% in size
Chain of Aromatase (Homo sapiens) (P11511 whole entry, looked up): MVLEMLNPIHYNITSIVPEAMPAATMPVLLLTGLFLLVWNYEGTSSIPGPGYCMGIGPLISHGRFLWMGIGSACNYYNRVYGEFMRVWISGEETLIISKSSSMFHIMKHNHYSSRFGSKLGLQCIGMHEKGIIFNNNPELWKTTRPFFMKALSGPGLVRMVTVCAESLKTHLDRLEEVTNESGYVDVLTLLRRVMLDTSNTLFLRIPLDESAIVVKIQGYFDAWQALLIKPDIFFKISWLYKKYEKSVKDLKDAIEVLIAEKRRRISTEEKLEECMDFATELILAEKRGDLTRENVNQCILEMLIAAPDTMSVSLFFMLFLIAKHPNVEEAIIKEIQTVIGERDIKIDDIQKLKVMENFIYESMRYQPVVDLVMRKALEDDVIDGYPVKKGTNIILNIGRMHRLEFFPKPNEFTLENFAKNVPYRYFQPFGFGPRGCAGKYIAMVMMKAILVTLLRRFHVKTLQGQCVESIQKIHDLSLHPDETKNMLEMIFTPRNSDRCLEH

[13] = qHTS assay to identify small molecule antagonists of the androgen receptor (AR) signaling pathway - cell viability counter screen (AID 743033; note: nearly all actives have a fitted effect of over 45% in size)
[14] = qHTS assay to identify small molecule antagonists of the thyroid receptor (TR) signaling pathway - cell viability counter screen (AID 743064); note: nearly all actives have a fitted effect of over 50% in size
Outline: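 Counter screen for cytotoxicity: compound plus T3 (1 nM final) on GH3.TRE-Luc cells, 23.5 h at 37 °C, then fluorescence viability readout with CellTiter-Fluor.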

[15] = target: Estrogen receptor (Homo sapiens) (UniProt P03372); assay: qHTS assay to identify small molecule antagonists of the estrogen receptor alpha (ER-alpha) signaling pathway (AID 743069; active = well fitted curve in the direction sought with a large enough effect in the signal ratio in the repeat runs, not every such curve was filed as active; the % refers to the signal ratio)
Chain of Estrogen receptor (Homo sapiens) (P03372 whole entry, looked up): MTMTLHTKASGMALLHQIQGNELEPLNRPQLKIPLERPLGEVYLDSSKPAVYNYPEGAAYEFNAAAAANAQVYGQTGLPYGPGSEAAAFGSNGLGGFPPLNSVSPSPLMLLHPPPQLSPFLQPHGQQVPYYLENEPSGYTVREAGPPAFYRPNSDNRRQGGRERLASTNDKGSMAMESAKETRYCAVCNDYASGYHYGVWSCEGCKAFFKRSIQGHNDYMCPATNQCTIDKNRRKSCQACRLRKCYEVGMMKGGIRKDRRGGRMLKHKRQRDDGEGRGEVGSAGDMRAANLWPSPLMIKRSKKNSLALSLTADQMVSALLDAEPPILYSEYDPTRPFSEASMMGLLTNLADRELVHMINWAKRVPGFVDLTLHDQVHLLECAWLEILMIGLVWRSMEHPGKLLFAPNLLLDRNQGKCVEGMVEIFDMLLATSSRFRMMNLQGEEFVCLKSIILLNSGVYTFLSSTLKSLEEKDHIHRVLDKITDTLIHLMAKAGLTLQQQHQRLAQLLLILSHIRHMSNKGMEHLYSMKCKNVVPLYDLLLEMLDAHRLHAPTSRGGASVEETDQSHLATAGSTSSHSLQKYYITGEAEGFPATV
Outline: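 Compound effects are measured against 17beta-estradiol stimulation in HEK293 cells with a UAS-controlled beta-lactamase reporter for ER-alpha. Exposure lasts 18 hr at 37C; LiveBLAzer B/G FRET substrate follows for 2 hr at room temperature.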

[16] = target: Estrogen receptor (Homo sapiens) (UniProt P03372); assay: qHTS assay to identify small molecule agonists of the estrogen receptor alpha (ER-alpha) signaling pathway (AID 743075; calls by dose curve)
[17] = target: Estrogen receptor (Homo sapiens) (UniProt P03372); assay: qHTS assay to identify small molecule agonists of the estrogen receptor alpha (ER-alpha) signaling pathway using the BG1 cell line (AID 743079); details: BG1Luc4E2 cells, ERE-luciferase agonist, 22 h; note: nearly all actives have a fitted effect of over 20% in size
[18] = qHTS assay to identify small molecule antagonists of the estrogen receptor alpha (ER-alpha) signaling pathway using the BG1 cell line (AID 743080; calls by dose curve;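 note: BG1 cells stimulated with 17beta-estradiol alongside compound; nearly all actives have a fitted effect of over 25% in size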; note: potency is the fitted concentration of half-maximal effect)
Outline: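 BG1-Luc-4E2 cells (endogenous full-length ER-alpha, 4xERE luciferase) hormone-starved 5 days in charcoal-stripped FBS, plated 4,000/well for 24 h, then compound plus 17beta-estradiol for 21.5 h at 37 C; ONE-Glo luminescence read.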

[19] = qHTS assay to identify small molecule antagonists of the estrogen receptor alpha (ER-alpha) signaling pathway using the BG1 cell line - cell viability counter screen (AID 743081);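 note: compound given together with 17beta-estradiol as the ER stimulus; nearly all actives have a fitted effect of over 45% in size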
[20] = qHTS assay for identifying genotoxic compounds that show differential cytotoxicity against isogenic chicken DT40 cell lines with known DNA damage response pathways - Rev3 mutant cell line (AID 743014); note: nearly all actives have a fitted effect of over 55% in size
% is set by controls: 0 for no effect and ±100 for the full control effect.

CC(C)(C)NCC(O)c1cc(Cl)c(N)c(Cl)c1 (configuration not stated)
inactive: Potency [1] | Potency [2] | Potency [3] | Potency [4] | outcome [5] | Potency [6] | Potency [7] | outcome [8] | Potency [9] | Potency [10] | outcome [11] | Potency [12]

Cc1ncc(CNC(=O)N(CCCl)N=O)c(N)n1
inactive: Potency [1] | Potency [2] | Potency [3] | Potency [13] | Potency [7] | Potency [14] | Potency [9] | Potency [10] | Potency [15] | outcome [11] | Potency [16] | activation ([17]; at 70.3 µM (top of the series)) 12.7% | Potency [18] | Potency [19] | Potency [12]

CCCCP(CCCC)CCCC
inactive: Potency [1] | Potency [2] | Potency [3] | Potency [13] | Potency [7] | Potency [14] | Potency [9] | Potency [10] | Potency [15] | outcome [11] | Potency [16] | activation ([17]; at 70.3 µM (top of the series)) 0.877% | Potency [18] | Potency [19] | Potency [12]

O=[N+]([O-])c1cccc(O)c1
inactive: Potency [1] | Potency [2] | Potency [3] | Potency [7] | Potency [14] | Potency [10] | outcome [11] | Potency [19] | Potency [12]

CNC(=O)N(C)c1nc2ccccc2s1
inactive: Potency [1] | Potency [2] | Potency [3] | Potency [13] | Potency [6] | Potency [7] | outcome [8] | Potency [14] | Potency [9] | Potency [10] | Potency [19] | Potency [12]

CN1C(=S)CN=C(c2ccccc2)c2cc(Cl)ccc21
active: Potency [2] 23.7 µM | Potency [3] 29.8 µM | Potency [18] 13.3 µM
inactive: Potency [1] | Potency [13] | Potency [14] | Potency [10] | outcome [11] | Potency [16] | Potency [19] | Potency [12]

CN1CCN(C(=O)O[C@H]2c3nccnc3C(=O)N2c2ccc(Cl)cn2)CC1
inactive: Potency [1] | Potency [2] | Potency [3] | Potency [13] | Potency [7] | Potency [14] | Potency [9] | Potency [10] | outcome [11] | Potency [19] | Potency [12]

COc1cc(C[C@@H](C)N)c(OC)cc1C
inactive: Potency [1] | Potency [20] | Potency [3] | Potency [7] | Potency [15] | outcome [11] | Potency [18] | Potency [19] | Potency [12]
active: Potency [9] 65.4 µM

CCOC(=O)N(C)C(=O)CSP(=S)(OCC)OCC
inactive: Potency [1] | Potency [7] | Potency [14] | Potency [10] | outcome [11] | Potency [19]
active: Potency [2] 30.6 µM | Potency [3] 24.3 µM

CCCSC(=O)Cl
inactive: Potency [1] | Potency [20] | Potency [13] | Potency [7] | Potency [14] | Potency [9] | Potency [10] | Potency [15] | outcome [11] | Potency [16] | activation ([17]; at 95 µM (top of the series)) 3.93% | Potency [18] | Potency [19] | Potency [12]
